# B2AR arrestin ag – qHTS assay of beta-arrestin-biased ligands of beta2-adrenergic receptor: NCGC Sytravon Library Screen | Beta-2 adrenergic receptor (Homo sapiens), P07550 | HTLA Tango cells, beta-arrestin recruitment, luciferase luminescence, 18 h | Potency, µM (top dose mostly 46.1 µM), usual class: activators | 44,000 tested, under 10 active | AID 1347077, 2019;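 note: potency is the fitted concentration of half-maximal effect; 0% = DMSO and full agonism = EC100 isoproterenol or metaproterenol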
#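 Receptor–beta-arrestin recruitment read by tTA-responsive luciferase: compound titrations (up to 46 µM) incubated 18 h with Tango cells, then luminescent substrate 15 min at room temperature. Concentration-response fits classified by r2, efficacy and activity.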
# GALC G270D act – A Novel Cell-Based Assay to Identify Small Molecules for B -Galactocerebrosidase; P54803; Potency, µM (series often up to 57.5 µM), usual class: activators; 0.1% of 45,000 active; 145M-Twi-hGALC-G270D cells (Twitcher mouse brain line with human GALC G270D), HMU-beta-Gal fluorescence, 48 h; note: potency is the fitted concentration of half-maximal effect; 0% is about no effect; nearly all actives have a fitted effect of over 65% in size
#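 Fluorogenic HMU-b-Gal hydrolysis (0.1 mM final, pH 5.2 citrate-phosphate with 1 mg/mL sodium taurocholate; carbonate stop buffer) measures mutant GALC activity after compound treatment of live 145M-Twi Twitcher brain cells stably carrying human GALC-G270D, with wild-type GALC line alongside; activation sought.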
# TSG101-PTAP inh – qHTS Validation Assay for Inhibitors of HIV-1 Budding by Blocking the Interaction of PTAP/TSG101: Sytravon Library Screen. 44,000 tested, under 10 active. Fluorescence polarization, FITC-PTAP peptide/Tsg101, 20 min. Tumor susceptibility gene 101 protein (Homo sapiens), Q99816. Potency, µM (doses to about 115 µM), most hits filed as inhibitors; note: potency is the fitted concentration of half-maximal effect; 0% is about no effect
# Target sequence (Q99816 whole entry, looked up): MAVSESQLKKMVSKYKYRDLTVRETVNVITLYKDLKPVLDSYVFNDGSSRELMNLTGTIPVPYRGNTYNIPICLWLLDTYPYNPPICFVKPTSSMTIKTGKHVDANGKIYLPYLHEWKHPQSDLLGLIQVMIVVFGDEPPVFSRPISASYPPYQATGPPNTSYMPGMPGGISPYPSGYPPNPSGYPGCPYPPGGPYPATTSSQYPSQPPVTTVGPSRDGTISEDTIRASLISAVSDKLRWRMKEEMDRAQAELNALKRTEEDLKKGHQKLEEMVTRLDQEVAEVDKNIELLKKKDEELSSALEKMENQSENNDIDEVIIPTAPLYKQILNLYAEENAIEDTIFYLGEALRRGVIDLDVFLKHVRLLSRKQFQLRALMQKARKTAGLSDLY
#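 The Tsg101 binding domain, at 10 uM final, is mixed with compound and a FITC peptide bearing the PTAP motif (50 nM final). After 20 min at r.t., polarization is measured; actives defined by CRC class, efficacy cut-off 60% inhibition.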
# FH mod – Identification of activators of human fumarate hydratase by quantitative high-throughput screening. FH coupled MDH/diaphorase resazurin fluorescence, 15 min. Potency, µM (top dose mostly 79.9 µM), without a hit: at the top dose activity change, negative = inhibition, most hits filed as inhibitors. 0.22% of 54,000 active. AID 1347055, 2019; note: potency is the fitted concentration of half-maximal effect; % is set by controls: 0 for no effect and ±100 for the full control effect; the screen sought activators but most active calls are inhibition curves; nearly all actives have a fitted effect of over 45% in size
# DRV1 agonist – qHTS for Agonists of Human Resolvin D1 Receptor DRV1; Probable G-protein coupled receptor 32 (Homo sapiens), O75388; activation, % at 76.9 µM; CHO-K1 GPR32 beta-arrestin PathHunter luminescence, 90 min; zero percent set by DMSO-only wells; 2.5% of 48,000 active;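 active = activation of at least 60% and not above a set upper limit, about 1 call in 100 departs from these limits; inconclusive = activation of 40% to 60%, or above that upper limit; inactive = activation under 40%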; note: 0% is about no effect
#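 CHO-K1 cells stably expressing ProLink-tagged GPR32 and Enzyme Activator-tagged beta-arrestin were seeded at 2,500 cells/well overnight, exposed to compounds for 90 min at 37 °C, then read by beta-Gal complementation chemiluminescence after 1 h detection reagent.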
# GALK inh – qHTS Assay for Inhibitors of Human Galactokinase (GALK): NCGC Sytravon Library Screen. Potency, µM (top dose mostly 57.5 µM), for inactives: at the top dose activity, negative = inhibition, hits mostly inhibitors. recombinant GALK, Kinase-Glo ATP luminescence, 1 h. P51570. 44,000 tested, under 10 active;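 note: plate controls were full GALK reaction for no effect and reaction lacking GALK for full effect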
#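 5 nM GALK with 35 µM ATP and 100 µM galactose in HEPES pH 8.0, MgCl2, NaCl, DTT, BSA; 1 h RT reaction, remaining ATP detected by Kinase-Glo Plus luminescence after 10 min; qHTS concentration series.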
# * = called active by the depositor; i = inactive; u = inconclusive; x = no result given; ! = not active in a repeat; [ ] = dose if it differs, or a comment. The list is not random: actives were taken first. Their share in the collection is about 2.6%. Unless noted, calls come from the whole dose curve; as a rule, active = well fitted curve in the direction sought with a large enough effect; inconclusive = small, poorly fitted or top-dose-only effect, or another doubt; inactive = no such curve, though single readings can be large; an effect the other way counts as inactive or inconclusive.
SMILES,B2AR arrestin ag,GALC G270D act,TSG101-PTAP inh,FH mod,DRV1 agonist,GALK inh
O=C(Nc1ccc(F)cc1)c1ccc2c(c1)NC(=O)c1ccccc1S2,i,x,i,x,76*,11%
O=C(NCCc1ccccc1)c1c[nH]c2ccc(S(=O)(=O)Nc3ccc(F)cc3F)cc2c1=O,i,i,i,-16%,100*,-5%
CCN(c1ccccc1)S(=O)(=O)c1nnc(NC(=O)c2cccs2)s1,i,i,i,-3%,49,7%
COc1cccc(-c2nc(SCC(=O)Nc3ccc4c(c3)OCCO4)c(-c3ccccc3)[nH]2)c1,i,i,i,40µM*,-21,-7%
O=C(NCCN1CCC(n2c(=O)[nH]c3ccccc32)CC1)c1ccc2ccccc2c1,x,x,x,2%,x,x
CCOc1ccc(CNCc2c(C(=O)O)n(Cc3ccc(C)cc3)c3cc(C)ccc23)cc1,i,i,i,u,64*,u
COc1ccccc1[C@@H]1C2=C(CC(C)(C)CC2=O)Nc2n[nH]c(C(F)(F)F)c21,x,x,x,-3%,x,x
C[C@H](Cc1ccccc1)Nc1ncnc2c1ncn2[C@@H]1O[C@H](CO)C(O)[C@H]1O (some centres undefined),x,x,x,-8%[53.3 µM],x,x
CC1(C)CCCC2(C)C1C(=O)C=C(C(=O)O)C2(O)C(=O)O (centres undefined),x,x,x,-1%,x,x
C=CC(=O)Nc1cc(Nc2ncc(Cl)c(-c3c[nH]c4ccccc34)n2)c(OC)cc1N(C)CCN(C)C,x,x,x,-7%,x,x
CCNC(=O)c1noc(-c2cc(Cl)c(O)cc2O)c1-c1ccc(OC)cc1,x,x,x,0%,x,x
COc1ccc(N2CCN(CC(O)COc3c(OC)cccc3OC)CC2)cc1 (centres undefined),i,i,i,-13%,6,1%
COC(=O)Cc1c(C)c2ccc3c(c2oc1=O)CN(Cc1ccc(Cl)cc1)CO3,i,25µM*,i,-2%,-14,2%
C/C1=C\[C@H]2OC(=O)[C@@H](C)[C@@H]2CC/C(C(=O)O)=C/CC1,x,x,x,2%,x,x
COc1ccc(-c2cc(=O)c3c(O)cc(O)cc3o2)cc1O,x,x,x,24µM*,x,x
CCN(CC)c1ncnc2c1cnn2-c1cc(Cl)ccc1C,i,i,i,-2%,72*,-4%
CCOc1ccc(NC(=O)NCCCN2CCN(c3ccc(OC)cc3)CC2)cc1,i,i,i,-13%,-3,3%
CCCCCCCCC(=O)N[C@H](CN1CCCC1)[C@H](O)c1ccc2c(c1)OCCO2,x,x,x,2%,x,x
COc1ccc(CNC(=O)c2ccc(-c3nc(CS(=O)c4ccc(C)cc4)c(C)o3)cc2)cc1 (centres undefined),i,i,i,-35%,70*,0%
CCS(=O)(=O)c1cccc(C(=O)Nc2ccc(-c3nc4ccccc4s3)c(O)c2)c1,i,i,i,5%,61*,1%
CCc1ccc(NC(=O)CN(c2cc(C)cc(C)c2)S(=O)(=O)c2c(C)[nH]c(=O)[nH]c2=O)cc1,i,i,i,-7%,76*,0%

# Assay outcomes as filed in PubChem BioAssay.
